Laboratory results from paper PMC6212790, “How bacterial xenogeneic silencer rok distinguishes foreign from self DNA in its resident genome”.
The full ranking holds about 33,000 sequences; the median of “e-score” is about -0.038, and the highest 2% start at about 0.33. The full list was thinned out, with the highest values kept by preference.

These sequences were tested against T1, GST-Rok-C97-191 (Bacillus subtilis subsp. subtilis str. …, UniProt O34857 97-191) (assay: protein binding microarray; Rok is a gene silencer of Bacillus subtilis; high values mean tight binding). Settings: protein: recombinant; tags: GST (pTH5325, pDEST15-Magic modified); dsDNA, one strand shown.
T1 sequence: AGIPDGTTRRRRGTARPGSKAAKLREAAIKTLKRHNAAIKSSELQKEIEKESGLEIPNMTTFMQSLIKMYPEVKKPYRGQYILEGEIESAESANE
Method in brief: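 Every oligonucleotide joins a 25-mer constant primer to a 35-mer variable part drawn from a de Bruijn sequence of order 10, so each non-palindromic 8-mer appears at least 32 times and each palindromic 8-mer 16 times. The preference for every 8-mer is reported as a unitless, rank-based enrichment score (E-score). This score spans 0.5 for the most favored 8-mer to −0.5 for the most disfavored.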
TCGCCCAA was tested, and the binding signal was -0.12 E-score. ACACAACT showed a binding signal of 0.0324 E-score. In the case of CAAAATAG, the binding signal is reported as 0.333 E-score. AACTCATA gave a binding signal of 0.0551 E-score. AGGTAAAT was tested, and the binding signal was 0.247 E-score. In the case of AAGCTGCC, the binding signal is reported as -0.171 E-score. CAGAGAGA showed a binding signal of -0.071 E-score. With CTAGAGAC the binding signal was 0.0353 E-score. For TCGTTTAA, the binding signal was 0.00225 E-score. Sequence AGAGTAGG has a binding signal of -0.15 E-score. Sequence ACATACTA has a binding signal of 0.305 E-score. CATAACGC gave a binding signal of 0.0154 E-score. CTATCTTA showed a binding signal of 0.227 E-score. Work on GCGGGAGA yielded a binding signal of -0.111 E-score. In the case of CACTAGAA, the binding signal is reported as 0.304 E-score. AAATACTA showed a binding signal of 0.434 E-score. AGAAGTAT showed a binding signal of 0.292 E-score. With CTGCGCCC the binding signal was -0.144 E-score. Work on CAATTTAA yielded a binding signal of 0.0656 E-score. With ATGGTACA the binding signal was 0.199 E-score. GTCAATTA was tested, and the binding signal was 0.163 E-score. ACACGTGT showed a binding signal of 0.00499 E-score. Sequence GTATATAA has a binding signal of 0.285 E-score. With AGGAGGGA the binding signal was -0.173 E-score. With ACAAGCAC the binding signal was 0.019 E-score. Work on AACTATAC yielded a binding signal of 0.253 E-score. Work on CGGTCGTA yielded a binding signal of 0.261 E-score. With GGTATAGA the binding signal was 0.221 E-score. With ACGCTCAC the binding signal was -0.0887 E-score. With AAGTAGTA the binding signal was 0.358 E-score. AGGGTCGC showed a binding signal of -0.122 E-score. AGGTTCAG gave a binding signal of 0.0249 E-score. Sequence ACTAATAC has a binding signal of 0.248 E-score. Work on ATGCGGCG yielded a binding signal of -0.186 E-score. Sequence CATTCCGA has a binding signal of -0.0936 E-score. GTTGAATA showed a binding signal of 0.173 E-score. AAAATTAT was tested, and the binding signal was 0.239 E-score. Sequence ATATATCG has a binding signal of 0.366 E-score. Sequence GATTCTGC has a binding signal of 0.0425 E-score. CTATTGGC showed a binding signal of -0.0724 E-score. In the case of ACGAACTA, the binding signal is reported as 0.311 E-score. CCTCGCTC showed a binding signal of -0.125 E-score. For GAGAGCTC, the binding signal was -0.123 E-score. Work on CAATAATA yielded a binding signal of 0.312 E-score. CCACAATA gave a binding signal of 0.2 E-score. CAGTCTAA showed a binding signal of -0.037 E-score. TATAGATA gave a binding signal of 0.368 E-score. TAGAAATA was tested, and the binding signal was 0.416 E-score. In the case of GCGCTCTA, the binding signal is reported as 0.0916 E-score. ATTGGTAG was tested, and the binding signal was 0.38 E-score. ACCGCCGA showed a binding signal of -0.0492 E-score. AACTAACA showed a binding signal of 0.126 E-score. Sequence GATAGACA has a binding signal of 0.058 E-score. In the case of ATAGGGAC, the binding signal is reported as -0.176 E-score. Sequence CCACTTAG has a binding signal of -0.0775 E-score. Sequence GAATAATC has a binding signal of -0.0939 E-score. CAGCTAAA gave a binding signal of 0.0943 E-score. GGCTTGAA was tested, and the binding signal was -0.105 E-score. In the case of TATATAAA, the binding signal is reported as 0.394 E-score. ACTATAGT was tested, and the binding signal was 0.411 E-score. CATTCTAC was tested, and the binding signal was 0.384 E-score. ACTACCAC showed a binding signal of 0.383 E-score. GAGTAAAA gave a binding signal of 0.269 E-score. For CAGATACA, the binding signal was 0.146 E-score. Sequence ACATAGAG has a binding signal of -0.0925 E-score. In the case of TCATGAAA, the binding signal is reported as 0.0251 E-score. In the case of CTAGTAAA, the binding signal is reported as 0.289 E-score. CATTTTTA was tested, and the binding signal was 0.184 E-score. For ACCTTGGC, the binding signal was -0.158 E-score. TGCCTGAA gave a binding signal of -0.0885 E-score. In the case of CAAGGTGA, the binding signal is reported as -0.134 E-score. In the case of ATAATTAG, the binding signal is reported as 0.354 E-score. For CTTATTCC, the binding signal was 0.00112 E-score. AGAAAACA gave a binding signal of 0.0817 E-score. AATAGAAC was tested, and the binding signal was 0.151 E-score. AGTTCTAG was tested, and the binding signal was 0.236 E-score. For AATCCATG, the binding signal was -0.019 E-score. AAAGTACC gave a binding signal of 0.291 E-score. TAAGTACA gave a binding signal of 0.35 E-score. ATTACGCC was tested, and the binding signal was -0.0244 E-score. AGGTCACA gave a binding signal of -0.186 E-score. GATGTACA gave a binding signal of 0.29 E-score. GCATGCTA showed a binding signal of 0.0693 E-score. Work on GCTCGGTA yielded a binding signal of 0.0228 E-score. ATATAGAT was tested, and the binding signal was 0.399 E-score. AGGCCTAG gave a binding signal of 0.0496 E-score. Work on GCACAAAC yielded a binding signal of -0.0175 E-score. CGATAGTA gave a binding signal of 0.382 E-score. Sequence GATTACTA has a binding signal of 0.354 E-score. GATTGCTA was tested, and the binding signal was 0.18 E-score. In the case of CTCCACTA, the binding signal is reported as 0.107 E-score. With GATACATA the binding signal was 0.377 E-score. AATGATCA gave a binding signal of 0.156 E-score. Sequence ATATCTAC has a binding signal of 0.377 E-score. ATTTTTAA was tested, and the binding signal was 0.146 E-score. In the case of ACCTTCCG, the binding signal is reported as -0.0992 E-score. For TCATACCA, the binding signal was 0.0725 E-score. GAATCTAC showed a binding signal of 0.423 E-score. ATAATATC was tested, and the binding signal was 0.209 E-score. CATAGCTA was tested, and the binding signal was 0.304 E-score. For CCCTACTA, the binding signal was 0.124 E-score. For AGTTGAAC, the binding signal was -0.0218 E-score. ATAGATAT gave a binding signal of 0.415 E-score. For AGTAGTTG, the binding signal was 0.393 E-score. AATTACAG was tested, and the binding signal was 0.249 E-score. With TGGCTGAA the binding signal was 0.00639 E-score. With CCTATAAG the binding signal was 0.0895 E-score. CATTGCTA showed a binding signal of 0.118 E-score. Sequence TGGGACAA has a binding signal of -0.0222 E-score. ATTAGTAG was tested, and the binding signal was 0.319 E-score. Sequence ACTATACT has a binding signal of 0.0926 E-score. With ATTCTTGC the binding signal was 0.103 E-score. Work on AAATTCTC yielded a binding signal of 0.0486 E-score. TAAACGCA showed a binding signal of -0.0161 E-score. Sequence CGTCAACC has a binding signal of -0.182 E-score. Work on AGATATCT yielded a binding signal of 0.355 E-score. GGAATCAC showed a binding signal of -0.0168 E-score. Work on TATAGTAA yielded a binding signal of 0.346 E-score. GATCAATA was tested, and the binding signal was 0.0798 E-score. GATAACGA showed a binding signal of 0.0698 E-score. For AATGTATA, the binding signal was 0.35 E-score. GTCGTAAC gave a binding signal of 0.0491 E-score. Sequence AGCCAATG has a binding signal of -0.162 E-score. Work on GTATATGA yielded a binding signal of 0.224 E-score. In the case of ATTTATGG, the binding signal is reported as 0.174 E-score. Sequence AAGATGAG has a binding signal of 0.0366 E-score. Sequence ACTAGTAG has a binding signal of 0.404 E-score. CAGTGGTA was tested, and the binding signal was 0.232 E-score. With GATAATAC the binding signal was 0.21 E-score. For CTTGAAGA, the binding signal was -0.0244 E-score. GAGCTTAC was tested, and the binding signal was -0.189 E-score. With AAAATATC the binding signal was 0.186 E-score. Work on AAAAACTT yielded a binding signal of -0.191 E-score. For ATAGTAGA, the binding signal was 0.355 E-score. Work on CAACTACG yielded a binding signal of 0.113 E-score. AAATCTTC was tested, and the binding signal was 0.0559 E-score. For CAATGAAA, the binding signal was -0.098 E-score. In the case of CTATATCC, the binding signal is reported as 0.17 E-score. GGGTAGTA showed a binding signal of 0.3 E-score. CTATTACA was tested, and the binding signal was 0.35 E-score. For ATATGTAA, the binding signal was 0.28 E-score. In the case of GGGACAAA, the binding signal is reported as -0.132 E-score. Sequence AACATACT has a binding signal of 0.0962 E-score. ACGTGCCT showed a binding signal of -0.189 E-score. AAGTACTA gave a binding signal of 0.385 E-score. In the case of AATTCGAT, the binding signal is reported as 0.215 E-score. CGCTAGTC gave a binding signal of -0.137 E-score. Work on AGCTACCA yielded a binding signal of 0.35 E-score. In the case of AAGCGGGG, the binding signal is reported as -0.141 E-score. Sequence GTAAACAA has a binding signal of -0.0801 E-score. GTCTACCA was tested, and the binding signal was 0.15 E-score. In the case of GTACGCCA, the binding signal is reported as -0.0805 E-score. Sequence GAAGAAAC has a binding signal of 0.108 E-score. Sequence CGATCTAC has a binding signal of 0.335 E-score. AATATACT gave a binding signal of 0.367 E-score. For CCAATTAC, the binding signal was 0.0758 E-score. Sequence GTGTTGTA has a binding signal of 0.158 E-score. In the case of ATATATGA, the binding signal is reported as 0.329 E-score. In the case of AGTGCACT, the binding signal is reported as 0.024 E-score. With GAAGAGGA the binding signal was -0.151 E-score. In the case of ATAAATAT, the binding signal is reported as 0.369 E-score. TGTATACA gave a binding signal of 0.37 E-score. With GCTAAATA the binding signal was 0.32 E-score. CTACTTTA gave a binding signal of 0.337 E-score. AAACAGTC showed a binding signal of -0.0408 E-score. AGCTAGAT gave a binding signal of 0.152 E-score. In the case of GGTAAAAA, the binding signal is reported as 0.379 E-score. With CTTATATC the binding signal was 0.117 E-score. For CCTGTATA, the binding signal was 0.157 E-score. Work on CTATAGTA yielded a binding signal of 0.371 E-score. AGTAACTC showed a binding signal of 0.0388 E-score. CACGATGA gave a binding signal of -0.103 E-score.
